Data: PubChem BioAssay (NCATS)
Where “and” joins values, the source holds several entries; their conditions need not be identical. Equal entries are not always repeated. Records with an inconclusive call do not appear. Some structures have more than one record in an assay (separate samples or runs), and their calls can disagree. Calls of active or inactive are those of the source. Unless noted, calls follow the shape of the dose curve; as a rule, active = well fitted curve in the direction sought with a large enough effect; inconclusive = small, poorly fitted or top-dose-only effect, or another doubt; inactive = no such curve, though single readings can be large; an effect the other way counts as inactive or inconclusive.

What was measured:
[1] = molecular target: Protein phosphatase 1D (Homo sapiens) (UniProt O15297); assay: Rhodamine-PBP qHTS Assay for Modulators of WT P53-Induced Phosphatase 1 (WIP1) (AID 1347425); settings: recombinant WIP1, Rhodamine-PBP phosphate fluorescence, real-time; series mostly up to 57.5 µM
Protein phosphatase 1D (Homo sapiens), sequence (O15297 whole entry, looked up): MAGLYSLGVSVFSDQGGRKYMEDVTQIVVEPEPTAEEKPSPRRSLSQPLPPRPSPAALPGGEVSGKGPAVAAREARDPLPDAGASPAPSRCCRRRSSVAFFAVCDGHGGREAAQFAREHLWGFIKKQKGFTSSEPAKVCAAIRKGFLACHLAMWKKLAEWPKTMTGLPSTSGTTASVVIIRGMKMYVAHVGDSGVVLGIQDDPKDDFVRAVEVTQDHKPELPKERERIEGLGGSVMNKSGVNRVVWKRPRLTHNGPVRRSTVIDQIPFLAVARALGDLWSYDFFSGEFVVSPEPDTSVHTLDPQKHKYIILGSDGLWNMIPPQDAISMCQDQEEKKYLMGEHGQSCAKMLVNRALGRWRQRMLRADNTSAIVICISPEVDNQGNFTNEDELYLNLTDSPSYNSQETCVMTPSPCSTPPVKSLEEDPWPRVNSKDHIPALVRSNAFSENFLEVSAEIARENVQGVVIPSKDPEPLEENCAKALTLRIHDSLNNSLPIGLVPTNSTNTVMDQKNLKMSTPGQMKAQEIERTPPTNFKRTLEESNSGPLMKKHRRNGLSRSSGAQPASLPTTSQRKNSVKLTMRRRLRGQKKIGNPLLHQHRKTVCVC
Method in brief: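 WIP1 (5 nM final) was preincubated with compound for 1 hour at room temperature. It then dephosphorylated 10 uM VEPPL-pS-QETFS peptide in Tris-HCl pH 7.5 with 30 mM MgCl2. Released Pi was detected by 10 uM Rh-PBP fluorescence (ex 525/em 598 nm) read at 1-min intervals for 11 min, as delta f1 - f0.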

[2] = Primary qHTS for inhibitors of La Crosse Virus (LACV) - induced cell death in SH-SY5Y cells (AID 1508616); settings: SH-SY5Y LACV cytopathicity rescue, ATP luminescence, 6 d; series mostly up to 4.29 µM;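 also: top concentration of the series differs between compounds; higher means more rescue of cells from virus-induced death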
Method in brief: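 SH-SY5Y, 6000 cells/well; cpd via pin tool in DMSO; LACV 0.01 MOI; 6 d 37C 5% CO2; ATPLite, 5 min RT; luminescence normalized to ±virus DMSO controls.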

[3] = molecular target: Calcium and integrin-binding protein 1 (Homo sapiens) (UniProt Q99828); assay: Primary qHTS for Identification of Calcium Integrin Binding Protein 1 (CIB1) Competitor (AID 1508620); settings: CIB1-GST / FITC-alphaIIb peptide fluorescence polarization; series mostly up to 57.7 µM;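 also: GST tagged CIB1 binding a fluorescein labelled alphaIIb integrin peptide tracer; top concentration of the series differs between compounds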
Calcium and integrin-binding protein 1 (Homo sapiens), sequence (Q99828 whole entry, looked up): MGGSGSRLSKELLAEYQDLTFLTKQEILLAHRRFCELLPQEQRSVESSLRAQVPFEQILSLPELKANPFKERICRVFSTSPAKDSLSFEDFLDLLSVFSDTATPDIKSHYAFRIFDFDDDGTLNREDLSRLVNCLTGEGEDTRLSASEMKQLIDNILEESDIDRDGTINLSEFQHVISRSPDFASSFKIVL
Method in brief: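 CIB1-GST (1 uM final) and compound incubated 15 min at room temperature before adding FITC-alphaIIb peptide tracer (100 nM final). Competition for binding read by fluorescence polarization (ex 480, em 540) after another 15 min at room temperature.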

[4] = A High-Content qHTS Against Drug Library for the Identification of Small Molecules that Inhibit DYT1 Early Onset Primary Dystonia-Associated Cell Pathology (AID 1645839; calls by dose curve); settings: HEK293 Flp-In EGFP-delE TorsinA, punctate imaging, 48 h; series mostly up to 46.1 µM
Method in brief: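 High-content imaging quantified EGFP-TorsinA mislocalization in HEK293-derived cells inducibly expressing DYT1 mutant torsinA, after 48 h exposure to compound given together with tetracycline induction. Cell count served as a toxicity channel alongside %pathology.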

[5] = molecular target: Cytochrome P450 2D6 (Homo sapiens) (UniProt P10635); assay: Cytochrome P450 family 2 subfamily D member 6 (CYP2D6) small molecule antagonists: luciferase biochemical (cell-free) qHTS assay (AID 1645840; active = well fitted curve in the direction sought with a large enough effect in the repeat runs; an effect the other way counts as inactive or inconclusive; also: nearly all actives have a fitted effect of over 55% in size; also: potency is read from the fitted curve at half-maximal effect); settings: P450-Glo CYP2D6 enzyme, luciferin luminescence, 1 h; series mostly up to 57.4 µM
Cytochrome P450 2D6 (Homo sapiens), sequence (P10635 whole entry, looked up): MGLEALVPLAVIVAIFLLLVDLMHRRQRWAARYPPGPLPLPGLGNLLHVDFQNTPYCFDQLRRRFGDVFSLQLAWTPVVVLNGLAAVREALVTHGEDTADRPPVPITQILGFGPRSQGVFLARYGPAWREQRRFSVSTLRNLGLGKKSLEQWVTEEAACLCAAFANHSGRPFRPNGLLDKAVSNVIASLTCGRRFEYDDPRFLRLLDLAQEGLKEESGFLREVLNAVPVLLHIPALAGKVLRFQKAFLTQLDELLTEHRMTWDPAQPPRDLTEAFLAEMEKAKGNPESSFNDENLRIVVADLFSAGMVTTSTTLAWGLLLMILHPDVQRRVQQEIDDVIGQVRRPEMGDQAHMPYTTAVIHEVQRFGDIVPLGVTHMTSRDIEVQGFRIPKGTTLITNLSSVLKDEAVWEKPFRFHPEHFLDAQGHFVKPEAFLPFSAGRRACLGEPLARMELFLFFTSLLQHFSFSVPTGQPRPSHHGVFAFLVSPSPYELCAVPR
Method in brief: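 P450-Glo CYP2D6 system: proluciferin substrate converted by enzyme to luciferin, read by luminescence proportional to activity. Enzyme-substrate mix with compound 10 min at room temperature, then NADPH regeneration 1 h before detection reagent.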

[6] = molecular target: Cytochrome P450 2C9 (Homo sapiens) (UniProt P11712); assay: Cytochrome P450 family 2 subfamily C member 9 (CYP2C9) small molecule antagonists: luciferase biochemical (cell-free) qHTS assay (AID 1645842; active = well fitted curve in the direction sought with a large enough effect in the repeat runs; an effect the other way counts as inactive or inconclusive; also: nearly all actives have a fitted effect of over 55% in size; also: potency is read from the fitted curve at half-maximal effect); settings: P450-Glo CYP2C9 enzyme assay, luciferin luminescence; series mostly up to 57.4 µM
Cytochrome P450 2C9 (Homo sapiens), sequence (P11712 whole entry, looked up): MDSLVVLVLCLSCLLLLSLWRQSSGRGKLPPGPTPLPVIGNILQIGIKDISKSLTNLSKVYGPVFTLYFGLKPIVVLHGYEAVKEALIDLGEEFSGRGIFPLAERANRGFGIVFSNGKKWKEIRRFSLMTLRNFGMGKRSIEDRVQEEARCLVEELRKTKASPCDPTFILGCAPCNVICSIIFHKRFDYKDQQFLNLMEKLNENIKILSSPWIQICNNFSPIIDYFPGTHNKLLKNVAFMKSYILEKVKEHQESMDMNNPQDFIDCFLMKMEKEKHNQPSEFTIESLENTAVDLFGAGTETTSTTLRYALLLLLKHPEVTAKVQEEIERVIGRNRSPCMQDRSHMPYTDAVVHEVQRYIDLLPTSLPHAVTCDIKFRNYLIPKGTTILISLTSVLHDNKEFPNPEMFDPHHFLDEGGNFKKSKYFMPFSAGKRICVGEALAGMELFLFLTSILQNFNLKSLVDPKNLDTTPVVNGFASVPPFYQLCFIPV
Method in brief: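 P450-Glo CYP2C9 system: proluciferin substrate with enzyme in mix containing 0.4% BSA, 10 min at room temperature, then NADPH regeneration solution added and incubated 1 h at 37C. Detection reagent stopped reaction; luminescence read after 20 min as RLU.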

[7] = Primary qHTS for inhibitors of nuclear receptor binding SET domain protein 2 (NSD2) in an isogenic RCH-ACV NSD2 p.E1099K mutant (9B) (AID 1645876); settings: RCH-ACV NSD2 E1099K (9B) viability, CellTiter-Glo, 72 h; series mostly up to 44.9 µM; also: nearly all actives have a fitted effect of over 70% in size; also: potency is read from the fitted curve at half-maximal effect
[8] = Primary qHTS for inhibitors of nuclear receptor binding SET domain protein 2 (NSD2) in an RCH-ACV wild type WT cells (2C) (AID 1645877); settings: RCH-ACV (leukaemia line) NSD2 WT (2C) viability, CellTiter-Glo, 72 h; series mostly up to 44.9 µM; also: nearly all actives have a fitted effect of over 70% in size; also: potency is read from the fitted curve at half-maximal effect
[9] = Primary qHTS for small molecule stabilizers of the endoplasmic reticulum resident proteome: Secreted ER Calcium Modulated Protein (SERCaMP) assay (AID 1508630); settings: SH-SY5Y GLuc-SERCaMP (Gaussia luciferase released on ER calcium loss) secretion, thapsigargin, luminescence; series mostly up to 38.4 µM
Method in brief: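 The SH-SY5Y reporter protocol was run at 3 concentrations up to 38.3 uM (primary) or 11 concentrations (follow-up): 16 h compound, 100 nM thapsigargin for 4 h, then extracellular luciferase luminescence.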

[10] = molecular target: Rap guanine nucleotide exchange factor 3 (Homo sapiens) (UniProt O95398); assay: Confirmatory qHTS for antagonist of cAMP-regulated guanine nucleotide exchange factor 3 (EPAC1) (AID 1645880); settings: EPAC1 Rap1B-BODIPY-GDP exchange, fluorescence; series mostly up to 115 µM; also: nearly all actives have a fitted effect of over 55% in size
Rap guanine nucleotide exchange factor 3 (Homo sapiens), sequence (O95398 whole entry, looked up): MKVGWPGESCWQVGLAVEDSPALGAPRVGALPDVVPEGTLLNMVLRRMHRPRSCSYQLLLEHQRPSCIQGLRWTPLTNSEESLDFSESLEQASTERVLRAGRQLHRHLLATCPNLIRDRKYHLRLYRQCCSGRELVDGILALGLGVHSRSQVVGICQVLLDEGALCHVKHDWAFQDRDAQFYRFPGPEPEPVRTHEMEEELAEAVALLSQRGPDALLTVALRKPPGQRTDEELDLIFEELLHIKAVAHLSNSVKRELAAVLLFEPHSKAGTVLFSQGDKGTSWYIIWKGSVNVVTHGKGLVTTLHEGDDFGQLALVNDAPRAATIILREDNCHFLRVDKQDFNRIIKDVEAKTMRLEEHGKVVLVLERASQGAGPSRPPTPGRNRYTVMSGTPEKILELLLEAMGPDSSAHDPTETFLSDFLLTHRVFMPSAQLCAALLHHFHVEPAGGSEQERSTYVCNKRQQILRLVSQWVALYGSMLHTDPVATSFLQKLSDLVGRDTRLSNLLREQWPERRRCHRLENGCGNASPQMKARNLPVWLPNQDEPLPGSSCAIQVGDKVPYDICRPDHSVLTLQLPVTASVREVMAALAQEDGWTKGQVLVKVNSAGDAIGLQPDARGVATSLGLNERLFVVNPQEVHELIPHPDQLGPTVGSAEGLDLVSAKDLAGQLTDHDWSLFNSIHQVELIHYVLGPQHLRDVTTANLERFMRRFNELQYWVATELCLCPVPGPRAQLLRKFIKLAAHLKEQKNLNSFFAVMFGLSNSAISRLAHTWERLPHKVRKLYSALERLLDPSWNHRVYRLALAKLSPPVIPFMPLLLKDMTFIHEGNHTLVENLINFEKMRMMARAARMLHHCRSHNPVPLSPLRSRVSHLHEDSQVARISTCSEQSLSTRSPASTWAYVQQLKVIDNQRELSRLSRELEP
Method in brief: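 Released BODIPY-GDP fluoresces less than Rap1-bound BODIPY-GDP; the signal is followed at 480/540 nm at 5-min intervals over 30 min, after 5 min at room temperature. Reactions contain 100 nM EPAC1, 250 nM RAP1B-BODIPY-GDP and 50 uM GDP; results are normalized to ATA and DMSO.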

[11] = molecular target: N-terminal Xaa-Pro-Lys N-methyltransferase 1 (Homo sapiens) (UniProt Q9BV86); assay: Confirmatory qHTS for Inhibitors of N-terminal methyltransferase 1 (NTMT1): MTaseGlo Assay (AID 1645874); settings: NTMT1 enzyme, MTase-Glo SAH luminescence; series mostly up to 51.5 µM;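 also: luminescence from SAH made as NTMT1 methylates SPKRIA peptide using SAM; nearly all actives have a fitted effect of over 65% in size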
N-terminal Xaa-Pro-Lys N-methyltransferase 1 (Homo sapiens), sequence (Q9BV86 whole entry, looked up): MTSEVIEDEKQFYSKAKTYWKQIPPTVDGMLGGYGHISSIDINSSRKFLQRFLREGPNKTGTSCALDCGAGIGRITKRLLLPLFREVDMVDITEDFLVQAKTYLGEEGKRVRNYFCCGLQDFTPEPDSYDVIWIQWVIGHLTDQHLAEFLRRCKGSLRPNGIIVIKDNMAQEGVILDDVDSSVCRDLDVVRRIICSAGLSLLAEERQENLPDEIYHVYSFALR
Method in brief: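 Inhibition was derived from luminescence after SAH-to-ATP conversion, scaled between no-enzyme and DMSO wells, then fitted by 4-parameter Hill. Conditions: 125 nM NTMT1, 100 uM SAM, 1 uM SPKRIA, 30 min RT.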

[12] = molecular target: Cytochrome P450 3A4 (Homo sapiens) (UniProt P08684); assay: Cytochrome P450 family 3 subfamily A member 4 (CYP3A4) small molecule antagonists: luciferase qHTS assay (AID 1645841; active = well fitted curve in the direction sought with a large enough effect in the repeat runs; an effect the other way counts as inactive or inconclusive; also: nearly all actives have a fitted effect of over 45% in size); settings: P450-Glo CYP3A4 enzyme assay, luciferin luminescence; series mostly up to 57.4 µM
Cytochrome P450 3A4 (Homo sapiens), sequence (P08684 whole entry, looked up): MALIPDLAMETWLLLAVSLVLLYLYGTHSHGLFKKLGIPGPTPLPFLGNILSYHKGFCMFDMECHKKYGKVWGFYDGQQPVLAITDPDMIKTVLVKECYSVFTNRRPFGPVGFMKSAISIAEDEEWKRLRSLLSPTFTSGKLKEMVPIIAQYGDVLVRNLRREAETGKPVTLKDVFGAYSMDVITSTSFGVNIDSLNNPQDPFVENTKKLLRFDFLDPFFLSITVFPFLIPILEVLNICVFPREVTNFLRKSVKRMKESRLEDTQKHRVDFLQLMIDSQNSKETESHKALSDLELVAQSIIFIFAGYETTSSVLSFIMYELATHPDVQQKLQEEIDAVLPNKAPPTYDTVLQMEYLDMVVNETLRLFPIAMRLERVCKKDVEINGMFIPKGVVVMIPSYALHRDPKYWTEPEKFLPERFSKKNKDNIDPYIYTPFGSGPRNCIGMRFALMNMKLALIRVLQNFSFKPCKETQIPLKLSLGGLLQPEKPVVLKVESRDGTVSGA
Method in brief: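 Luminescent CYP3A4 activity readout: compounds plus enzyme-substrate mix 10 min at room temperature, reaction started with NADPH regenerating system for 1 h, stopped with detection reagent, read after 20 min. Ketoconazole served as control.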

Measured: Potency

CCCc1cc(C(N)=S)ccn1
inactive: [1] | [2] | [3] | [4] | [5] | [6] | [7] | [8]

CN(CCOc1ccc(CC2SC(=O)NC2=O)cc1)c1ccccn1 (stereo not given)
inactive: [1] | [2] | [3] | [9] | [4] | [6] | [7] | [8]

CCCN[C@H]1CCc2nc(N)sc2C1
inactive: [1] | [2] | [3] | [9] | [4] | [6] | [7] | [8]

CC(=O)CC(c1ccccc1)c1c(O)c2ccccc2oc1=O (stereo not given)
inactive: [1] | [2] | [3] | [4] | [5] | [7] | [8]

O=P(O)(O)C(O)(Cc1cccnc1)P(=O)(O)O
inactive: [1] | [2] | [3] | [4] | [5] | [6] | [7] | [8]

Cc1oc(=O)oc1CN1CCN(c2cc3c(cc2F)c(=O)c(C(=O)O)c2n3C(C)S2)CC1 (stereo not given)
inactive: [1] | [2] | [3] | [4] | [5] | [6] | [7] | [8]

CN(C)CCc1c[nH]c2ccc(C[C@H]3COC(=O)N3)cc12
inactive: [1] | [2] | [3] | [4] | [5] | [6] | [7] | [8] | [10]

CC(C)OC(=O)C(C(=O)OC(C)C)=C1SC=CS1
inactive: [1] | [2] | [3] | [9] | [4] | [7] | [8]

Nc1nc(=S)c2[nH]cnc2[nH]1
inactive: [1] | [2] | [3] | [9] | [5] | [11]
active: [6] 15.5 µM | [7] 750 nM and 833 nM | [8] 1.06 µM and 742 nM

C[C@@H]1C[C@H]2[C@@H]3CCC4=CC(=O)C=C[C@]4(C)[C@@]3(Cl)[C@@H](O)C[C@]2(C)[C@@]1(OC(=O)c1ccco1)C(=O)CCl
active: [5] 2.45 µM | [6] 4.36 µM | [7] 23.7 µM
inactive and 1.2 nM (active): [8]
inactive: [1] | [2] | [3]

COc1ccc(-c2ccc3cc(C(=O)O)ccc3c2)cc1C12CC3CC(CC(C3)C1)C2
inactive: [1] | [2] | [3] | [5] | [6] | [7] | [8]

CN(Cc1cc(Br)cc(Br)c1N)C1CCCCC1
active: [5] 0.0195 µM
inactive: [1] | [2] | [3] | [9] | [4] | [7] | [8]

CCc1cc(C(N)=S)ccn1
inactive: [1] | [2] | [3] | [9] | [4] | [11] | [7] | [8]

O[C@@H](CNC[C@H](O)[C@H]1CCc2cc(F)ccc2O1)[C@@H]1CCc2cc(F)ccc2O1
inactive: [1] | [2] | [3] | [9] | [6]
active: [5] 0.0389 µM | [7] 11.9 µM | [8] 11.9 µM

CC(C)C1CCC(C(=O)N[C@H](Cc2ccccc2)C(=O)O)CC1 (stereo not given in full)
inactive: [1] | [2] | [3] | [4] | [5] | [7] | [8]

COC(c1ccccc1)(c1ccccc1)[C@H](Oc1nc(C)cc(C)n1)C(=O)O
inactive: [1] | [2] | [3] | [4] | [5] | [6] | [7] | [8]

C[C@]12C=CC(=O)C=C1CC[C@@H]1[C@@H]2C(=O)C[C@@]2(C)[C@H]1CC[C@]2(O)C(=O)CO
inactive: [1] | [2] | [3] | [9] | [4] | [7] | [8]

CC(C)(C)NC(=O)[C@H]1CC[C@H]2[C@@H]3CC[C@H]4NC(=O)C=C[C@]4(C)[C@H]3CC[C@]12C
inactive: [1] | [2] | [3] | [4] | [5]

CC(C(=O)O)c1ccc2c(c1)CC(=O)c1ccccc1S2 (stereo not given)
inactive: [1] | [2] | [3] | [9] | [4] | [6] | [7] | [8]

CCN(C)C(=O)Oc1cccc([C@H](C)N(C)C)c1
inactive: [1] | [2] | [3] | [9] | [4] | [7] | [8]

CC[C@H](C)C(=O)O[C@H]1C[C@@H](C)C=C2C=C[C@H](C)[C@H](CC[C@@H]3C[C@@H](O)CC(=O)O3)[C@H]21
active: [7] 16.8 µM and 10.5 µM | [8] 8.33 µM
inactive: [1] | [2] | [3] | [9] | [4]

CNC(=O)c1cc(Oc2ccc(NC(=O)Nc3ccc(Cl)c(C(F)(F)F)c3)cc2)ccn1
active: [6] 19.5 µM | [7] 9.34 µM and 21.1 µM and 5.15 µM | [8] 7.42 µM and 5.15 µM
inactive: [1] | [2] | [3] | [9]

O=NN(CCCl)C(=O)NC1CCCCC1
inactive: [1] | [2] | [3] | [4] | [5] | [12] | [6] | [7] | [8]
